Assay outcomes as filed in PubChem.
HCV inhibitor: HCV inhibition | Huh7.5.1 HCVcc-Cre infection, luciferase reporter, 44 h | Potency, µM (series often up to 41.8 µM), inactives show at the highest dose activity change, negative = inhibition, most hits filed as inhibitors | hit rate 3.4% among 340,000 | AID 651820; further: potency means the concentration at half of the fitted maximal effect
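HCVcc-Cre virus at an moi near 0.5 was added right after compound to cells cultured 4 h from seeding (1,000 cells/well). Luciferase activity was determined 44 h later, 15 min after substrate addition at RT.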
Pf growth 48h: P. falciparum growth inhibition at 48 hours (one generation); hit rate 5.9% among 310,000; P. falciparum luciferase growth in erythrocytes, 48 h; Potency, µM (doses to about 28.7 µM), without a hit: top-dose activity change, negative = inhibition, most hits filed as inhibitors; AID 504832; further: potency means the concentration at half of the fitted maximal effect
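Luciferase-expressing P. falciparum in infected erythrocytes (2% hematocrit, 0.1% parasitemia final) in RPMI 1640/0.5% Albumax were exposed to compound for 48 hours at 37 C, 5% CO2; growth read as luminescence.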
HCMV antiviral: human cytomegalovirus inhibition | HFF cells, HCMV-luciferase reporter, 72 h; hits give low values | activity change, negative = inhibition, % at 57.5 µM | hit rate 4.5% among 410,000; in the data active means activity change below about -60%; inconclusive means no clear call, values can overlap the other calls; inactive means above about -39%
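HFF cells seeded 16 h at 37C, treated with compounds, infected with luciferase-reporter HCMV at MOI 1 PFU/cell; luciferase read at 72 h post infection, normalized to buffer-only and Salinomycin controls.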
Pf growth 96h: inhibits malaria parasite growth, 96 h. P. falciparum luciferase reporter growth, 96 h. Potency, µM (titrated, usually from 28.7 µM), inactives show at the top dose activity change, negative = inhibition, most hits filed as inhibitors. hit rate 6.9% among 320,000. AID 504834; further: potency means the concentration at half of the fitted maximal effect
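Luminescence readout: decreased luciferase signal marks inhibited growth of reporter-expressing P. falciparum in infected red cells (2% hematocrit, 0.05% parasitemia final), exposed to compound two generations (96 h, 37 C, 5% CO2).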
The depositor's hits bear a star; i = inactive; ? = inconclusive; · = not tested or not shown; [ ] = dose if it differs, or a comment. Rows were chosen to be rich in hits. Some 13% of all compounds tested hit in one or more screens of this group. Unless noted, the call rests on the fitted dose curve; in most records, active means well fitted inhibition curve with a large enough effect; inconclusive means small, poorly fitted or top-dose-only effect, or another doubt; inactive means no such curve, though single readings can be large or run the other way. On the % scale 0 is the no-effect control and ±100 the full control effect.

SMILES | HCV inhibitor | Pf growth 48h | HCMV antiviral | Pf growth 96h
COc1cc(/C=C2\S/C(=N/S(=O)(=O)Cc3ccccc3)NC2=O)c([N+](=O)[O-])cc1OC | -3% | ? | -36 | 8.3µM*
CCOc1ccc(C(=O)Nc2cccc(-c3nc4cccnc4o3)c2)cc1Cl | 11µM* | ? | · | ·
Cc1cccc(COC[C@H](CC(C)C)N2CCN(C(=O)c3ccc(C(C)(C)C)cc3)CCC2=O)c1 | · | · | -18 | ·
Cc1ccc(CSc2ncc(Cl)c(C(=O)Nc3nc4ccc(C)cc4s3)n2)cc1 | · | · | 11 | ·
C[C@@H]1CN([C@H](C)CO)S(=O)(=O)c2ccc(C#Cc3cccc(F)c3)cc2O[C@@H]1CN(C)C(=O)CN1CCOCC1 | · | · | -17 | ·
S=C(Nc1ccc2nsnc2c1)NC1CCCCC1 | -3% | 62% | -62* | 6%
Cc1ccc(Cc2cnc(N3C(=N)SC(c4ccccc4)C3=O)s2)cc1 (stereo unspecified) | -26% | 5% | 7 | 9.3µM*
COc1ccc(CCNC(=O)Cn2nnc(-c3ccc(OC)c(OC)c3)n2)cc1OC | -29% | -10% | 60 | 16%
CCOc1ccccc1CN1CCNC(=O)C1CC(=O)NCc1cc(C)n(C)n1 (stereo unspecified) | 15% | -10% | -4 | 2.1µM*
COc1ccc(CNC(=O)C2CCN(c3nnc(C)c4c(C)n(-c5ccc(C)cc5)nc34)CC2)cc1 | · | · | -107* | ·
C=CCC[C@H](Cc1ccc(F)cc1)C(=O)OC[C@@H](NC(=O)[C@@H](CC=C)CC(=O)N[C@@H](CO)Cc1ccccc1)C(C)(C)C | 22µM* | · | 61 | ·
O=C1c2ccccc2C2=Nc3ccccc3SC(c3cccc(F)c3)C12 (stereo unspecified) | ? | 0.59µM* | -23 | ?
Cc1ccc(S(=O)(=O)Nc2cc3c(C(=O)OCc4ccccc4)c(C)oc3c3ccccc23)c(C)c1 | · | · | 19 | ·
Cc1ccc(CNC(=O)C2CCCN(Cc3nc(-c4cccc(C)c4)oc3C)C2)cc1 (stereo unspecified) | · | · | -11 | ·
CCC(C)N1CCC2(CC1)N=c1c(c3c4c5c(C)c(O)c3c(O)c1=NC(=O)C(C)=CC=C[C@H](C)[C@H](O)[C@@H](C)[C@@H](O)[C@@H](C)[C@H](OC(C)=O)[C@H](C)[C@@H](OC)C=CO[C@@](C)(O5)C4=O)N2 (stereo partly specified) | 10% | 9.3µM* | 32 | ?
CCS(=O)(=O)N1CCC(C(=O)NCCN2CCN(Cc3ccccc3)CC2)CC1 | 4% | 3% | -1 | 7%
CC(C)Cn1c(SCC(=O)NCc2ccc(Cl)cc2)nnc1-c1cccc(S(=O)(=O)N2CCOCC2)c1 | ? | ? | 4 | 9.3µM*
CC(=O)c1cccc(NC(=O)c2cc3sc(Cl)cc3n2C)c1 | · | · | 40 | ·
COc1ccc(Cl)cc1NS(=O)(=O)c1c(C)nc2scc(C)n2c1=O | · | · | 2 | ·
COc1ccc(C(=O)Nc2ccc(N(C)Cc3ccccc3)c(C(=O)O)c2)cc1 | · | · | 2 | ·
COc1cccc(NC(=O)CSc2nc3c(c(=O)n2C)SC(C)C3)c1 (stereo unspecified) | ? | 12µM* | 0 | 9.3µM*
CCOc1ccc(CCNC(=O)CCc2nnc3ccc(N4CCOCC4)nn23)cc1OCC | 2% | -2% | -13 | 13µM*
COc1ccc(CC(=O)Nc2ccc(F)c(Cl)c2)cc1S(=O)(=O)N1CCOCC1 | ? | 6.6µM* | -23 | ?
COc1cc(O)ccc1/C=N/NC(=O)c1ccc([N+](=O)[O-])cc1 | -3% | i | -16 | 0%
C=CCN(CC=C)C(=O)c1ccc(OC2CCN(C(C)=O)CC2)c(OC)c1 | 10% | ? | 41 | 2.9µM*
SMILES | HCV inhibitor | Pf growth 48h | HCMV antiviral | Pf growth 96h
CCCn1c(=O)n(-c2ccccc2Cl)c(=O)c2sc3ccccc3c21 | · | · | -2 | ·
Cc1cc(C)nc(/N=C(\N)Nc2ccc(-c3ccccc3)cc2)n1 | 11µM* | ? | ? | ?
O=C(CN1C(=O)C2CC=CCC2C1=O)Nc1nc(-c2ccc(F)c(F)c2)cs1 (stereo unspecified) | 10µM* | · | -32 | ·
O=C(CC(Nc1ccccc1)C(=O)O)c1ccccc1 (stereo unspecified) | 2% | 174% | 44 | ·
Cc1oc2ccc(O)c(CN3CCN(Cc4ccccc4)CC3)c2c1C(=O)Nc1cccc(Cl)c1C | · | · | -19 | ·
CCOC(=O)C1CCN(Cc2nnnn2CCc2ccccc2)CC1 | 10% | 92% | -38 | 0%
O=C1CCCC2=C1C(c1ccccc1)C1=C(CCCC1=O)O2 | · | 23% | · | ?
CCc1cc2c(nc1CC)CCCN2C | · | · | -37 | ·
Cc1ccc(C(=O)Nc2cccc([N+](=O)[O-])c2)cc1S(=O)(=O)Nc1ccc(NC(=O)c2ccccc2)cc1 | 10µM* | ? | -74* | 42%
CC(C)n1c(SCC(=O)N2c3ccccc3Sc3ccccc32)nc2c1c(=O)n(C)c(=O)n2C | 11µM* | ? | 9 | 14%[5.75 µM]
CC(=O)NC(Cc1ccccc1)C(=O)NC1CCN(C(=O)NC2CCCCC2)CC1 (stereo unspecified) | 17% | 2% | 15 | 8%
Cc1ccc(CCNC(=O)CCn2nc(-c3ccc(Cl)cc3)ccc2=O)cc1 | · | · | -26 | ·
COc1ccc(NC(=O)C2CC2)cc1OC1CCCC1 | 4% | ? | · | -21%
CC(C)CCOc1ccc(Oc2nc(N(C)C)nc(N(C)C)n2)nn1 | · | · | 129 | ·
CCOc1ccc(S(=O)(=O)NC(C)(C)C)cc1-c1nc2c(C(C)(C)C)nn(C)c2c(=O)[nH]1 | 7.1µM* | 4.7µM* | -37 | -97%
COc1ccccc1-n1c(=O)n(C)c2c(C(N)=O)nc(-c3cc(OC)c(OC)c(OC)c3)nc21 | · | · | 44 | ·
COc1ccc(N=C2C(=O)Nc3ccccc32)cc1 | 10% | -5% | -13 | 26%
Cc1ccc(CS(=O)Cc2ccc(C(=O)NCc3cccs3)o2)cc1 (stereo unspecified) | -9% | -8% | 10 | 12%
COC1=C(C)C(=O)C2=C(C1=O)C1C3CC4=C(C(=O)C(OC)=C(C)C4=O)C(CNC(=O)C(C)=O)N3C(C#N)C(C2)N1C (stereo unspecified) | ? | · | -97* | ·
Cn1cccc1Cc1nnc(SCC(=O)Nc2ccccc2F)n1-c1ccc(F)cc1 | -18% | 13µM* | -2 | ?
CCc1ccc(S(=O)(=O)c2cn(Cc3ccccc3)c3cc(F)c(F)cc3c2=O)cc1 | · | · | 8 | ·
COC(=O)c1c(Cc2ccccc2Cl)c[nH]c1C | -13% | ? | -67* | ?
CCCSc1nc2sc3c(c2c(=O)[nH]1)CCN(Cc1ccccc1)C3 | 9% | ? | · | 4.1µM*
CCC(C)N=CC1=C(O)CC(c2ccccc2)CC1=O (stereo unspecified) | 10% | · | 5 | ?
COc1cc(CNc2ccc3[nH]c(=O)[nH]c3c2)ccc1OCc1ccccc1C | -38% | 8% | -70* | 1%
CS(=O)(=O)N(CC(=O)N1CCCC1)c1cc(Cl)c(Cl)cc1Cl | -6% | · | 83 | 9.3µM*
Cc1cc(C)c(S(=O)(=O)n2cnc(C)c2)c(C)c1 | · | · | -8 | ·
O=C(N/N=C/c1ccc[nH]1)c1ccc(O)cc1 | -5% | 67% | -16 | 10µM*
